# Measured values taken from the supplement of paper PMC9694430.
# “And” between values parts separate entries of the source, which are not always exact repeats. Identical values can stand only once.
# Key:
# Experiment in all cases: thermal shift delta Tm vs DMSO control; higher = stronger stabilization (binding)
# Conditions in all cases: 12.5 µM; protein concentration 2 µM
# LOC_OS04G57630-cb004 = system: LOC_OS04G57630-cb004
# How it was run: (§1)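 Compounds dissolved in DMSO were added to purified rice kinase domain constructs, which had been expressed in E. coli, for differential scanning fluorimetry. Each well held 19.5 μl of 2 μM kinase in 100 mM potassium phosphate pH 7.5, 150 mM NaCl, 10% glycerol and 5 × SYPRO Orange. Fluorescence was followed from 25°C to 95°C at a rate of 0.05°C/s. Shifts in Boltzmann-fitted melting temperature are triplicate means relative to DMSO-only protein.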
# LOC_OS05G07850-cb002 = system: LOC_OS05G07850-cb002
# How it was run: as §1
# LOC_OS05G16824-cb004 = system: LOC_OS05G16824-cb004
# How it was run: as §1
# LOC_OS05G28520-cb001 = system: LOC_OS05G28520-cb001
# How it was run: as §1
# LOC_OS05G30820-cb001 = system: LOC_OS05G30820-cb001
# How it was run: as §1
# LOC_OS05G43570-cb004 = system: LOC_OS05G43570-cb004
# How it was run: as §1
# LOC_OS06G16330-cb003 = system: LOC_OS06G16330-cb003
# How it was run: as §1
# LOC_OS06G22820-cb001 = system: T1, LOC_OS06G22820-cb001
# T1 sequence (whole entry): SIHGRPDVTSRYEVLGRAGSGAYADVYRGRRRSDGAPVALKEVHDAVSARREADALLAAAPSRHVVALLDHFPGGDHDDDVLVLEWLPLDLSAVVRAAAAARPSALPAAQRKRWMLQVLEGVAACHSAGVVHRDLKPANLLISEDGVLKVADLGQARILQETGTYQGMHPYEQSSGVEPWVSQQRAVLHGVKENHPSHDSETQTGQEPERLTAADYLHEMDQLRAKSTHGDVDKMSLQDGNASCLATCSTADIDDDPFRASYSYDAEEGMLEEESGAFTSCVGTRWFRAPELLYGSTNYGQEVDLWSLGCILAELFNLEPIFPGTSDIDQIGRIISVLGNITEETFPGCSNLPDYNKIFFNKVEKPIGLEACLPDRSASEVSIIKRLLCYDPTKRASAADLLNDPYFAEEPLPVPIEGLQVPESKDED
# How it was run: as §1
# LOC_OS07G06570-cb004 = system: LOC_OS07G06570-cb004
# How it was run: as §1
# LOC_OS07G07230-cb001 = system: LOC_OS07G07230-cb001
# How it was run: as §1
# Chain of LOC_OS06G16330-cb003 (as listed by the source): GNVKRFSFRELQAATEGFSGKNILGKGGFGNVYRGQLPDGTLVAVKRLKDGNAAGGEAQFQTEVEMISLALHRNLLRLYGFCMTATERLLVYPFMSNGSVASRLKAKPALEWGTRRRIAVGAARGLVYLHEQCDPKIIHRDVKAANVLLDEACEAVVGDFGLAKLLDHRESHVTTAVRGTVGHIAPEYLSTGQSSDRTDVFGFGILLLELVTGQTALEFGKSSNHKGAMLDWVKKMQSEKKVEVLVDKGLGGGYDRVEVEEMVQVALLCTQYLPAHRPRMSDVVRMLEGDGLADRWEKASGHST
Compound,thermal shift delta Tm (LOC_OS04G57630-cb004),thermal shift delta Tm (LOC_OS05G07850-cb002),thermal shift delta Tm (LOC_OS05G16824-cb004),thermal shift delta Tm (LOC_OS05G28520-cb001),thermal shift delta Tm (LOC_OS05G30820-cb001),thermal shift delta Tm (LOC_OS05G43570-cb004),thermal shift delta Tm (LOC_OS06G16330-cb003),thermal shift delta Tm (LOC_OS06G22820-cb001),thermal shift delta Tm (LOC_OS07G06570-cb004),thermal shift delta Tm (LOC_OS07G07230-cb001)
Nc1[nH]nc2nnc(-c3c(-c4ccccc4)nn4ccccc34)cc12,0.25 °C,2.77 °C,2.12 °C,0.56 °C,0.84 °C,0.89 °C,1.11 °C,0.39 °C,0.46 °C,0.64 °C
OC1CCC(Oc2cccc3cnc(Nc4ccc5nc[nH]c5c4)nc23)CC1 (stereo not given),4.38 °C,13.5 °C,18.9 °C,0.67 °C,2.88 °C,1.07 °C,12.4 °C,0.29 °C,1.85 °C,0.34 °C
Cc1cnc(Nc2ccc(N3CCN(C)CC3)cc2)nc1Nc1cccc(S(=O)(=O)NC(C)(C)C)c1,2.45 °C,10.4 °C,7.7 °C,1.9 °C,0.89 °C,0.98 °C,5.92 °C,0.43 °C,0.63 °C,-0.42 °C
Cc1[nH]c(/C=C2\C(=O)Nc3ccc(S(=O)(=O)Cc4c(Cl)cccc4Cl)cc32)c(C)c1C(=O)N1CCC[C@@H]1CN1CCCC1,2.32 °C,10.3 °C,0 °C,0.75 °C,0.48 °C,0.55 °C,6.03 °C,0.86 °C,0.77 °C,0.98 °C
O=C(Nc1ccc(-c2ccnc(Nc3ccc(N4CCOCC4)cc3)n2)cc1)C1CCCN1 (stereo not given),0.39 °C,8.89 °C,-1.75 °C,0.58 °C,0.48 °C,0.34 °C,2.94 °C,0.34 °C,1.36 °C,0.39 °C
Cc1c(Cn2c(C)nc3c(C(=O)O)cc(N4CCOCC4)cc32)cccc1C(F)(F)F,-0.06 °C,-0.15 °C,-2.15 °C,-0.07 °C,0.36 °C,0.33 °C,-0.16 °C,0.35 °C,1.32 °C,0.5 °C
O=C(NC1CCNCC1)c1n[nH]cc1NC(=O)c1c(Cl)cccc1Cl,-0.08 °C and 0.55 °C,0.37 °C and 0.45 °C,-3.35 °C and -1.47 °C,0.1 °C and 0.64 °C,0.56 °C and 0.5 °C,0.07 °C and 0.69 °C,-0.07 °C and 0.05 °C,0.77 °C and 1.12 °C,0.44 °C and 0.91 °C,0.04 °C and 0.01 °C
CCCS(=O)(=O)Nc1ccc(F)c(C(=O)c2c[nH]c3ncc(Cl)cc23)c1F,0.51 °C,5.57 °C,2.36 °C,1.71 °C,0.75 °C,0.29 °C,1.64 °C,0.42 °C,0.7 °C,-0.02 °C
CN1CCN(c2ccc3nc(-c4c(N)c5c(F)cccc5[nH]c4=O)[nH]c3c2)CC1 [Dovitinib (TKI-258) Dilactic Acid],3.62 °C,8.93 °C,15.7 °C,1.54 °C,1.04 °C,1.01 °C,6.51 °C,0.63 °C,1.1 °C,0.06 °C
C=CC(=O)Nc1cccc(Oc2nc(Nc3ccc(N4CCN(C)CC4)cc3)nc3ccsc23)c1,1.01 °C,8.37 °C,2.38 °C,2.64 °C,1.14 °C,1.26 °C,3.14 °C,0.83 °C,2.96 °C,1.41 °C
c1cncc(CN2CCC(n3ncc4c(N5CCOCC5)nc(-c5ccc6[nH]ccc6c5)nc43)CC2)c1,0.55 °C,0.6 °C,-2.75 °C,0.6 °C,0.62 °C,-0.19 °C,-0.3 °C,0.42 °C,0.64 °C,0.16 °C
CN1CCN(Cc2ccc(-c3cnc4[nH]cc(-c5ccc6[nH]ccc6c5)c4c3)cc2)CC1,11.1 °C,15.3 °C,11.2 °C,2.09 °C,1.88 °C,1.74 °C,13.7 °C,0.7 °C,1.92 °C,0.61 °C
O=C1NC(=O)/C(=C/c2ccc3c(c2)OC(F)(F)O3)S1,0.83 °C,0.16 °C,-1.22 °C,0.96 °C,0.8 °C,0.74 °C,0.37 °C,0.72 °C,0.31 °C,0.11 °C
Cc1cnc(Nc2ccc(OCCN3CCCC3)cc2)nc1Nc1cccc(S(=O)(=O)NC(C)(C)C)c1,1.75 °C,8.73 °C,6.93 °C,0.76 °C,0.92 °C,0.64 °C,4.38 °C,0.29 °C,0.27 °C,0.07 °C
CNC(=O)c1cc(Oc2ccc(NC(=O)Nc3ccc(Cl)c(C(F)(F)F)c3)cc2)ccn1 [Sorafenib],2.09 °C,9.44 °C,1.37 °C,-0.04 °C,0.65 °C,1.2 °C,2.66 °C,1.5 °C,1 °C,-0.34 °C
Cn1cc(-c2ccc3nnc(Sc4ccc5ncccc5c4)n3n2)cn1,0.16 °C,0.32 °C,-3.78 °C,0.44 °C,0.68 °C,0.24 °C,0.16 °C,0.36 °C,1.36 °C,0.51 °C
CN1CCN(c2ccc(-c3ccncc3-c3cc(F)c(O)c(F)c3)cc2)CC1,0.24 °C,3.75 °C,-0.65 °C,0.95 °C,0.41 °C,0.25 °C,1.09 °C,0.54 °C,0.48 °C,0.18 °C
C[C@@H]1CN(CC(=O)Nc2ccc3c(c2)Cc2cccc(-c4cc(=O)cc(N5CCOCC5)o4)c2S3)C[C@H](C)O1,-0.04 °C,0.16 °C,-0.46 °C,-0.13 °C,0.31 °C,0.21 °C,-0.2 °C,0.77 °C,1.02 °C,-0.36 °C
Cc1ccccc1CN1C2=NCCN2C(=O)C2=C1CCN(Cc1ccccc1)C2 [TIC10 Analogue],-0.16 °C,-0.89 °C,-2.52 °C,0.56 °C,0.36 °C,0.33 °C,-0.41 °C,0.74 °C,1.19 °C,0.09 °C
